High-throughput results from PubChem.
Cruzain noTriton: blocks cruzain activity in detergent-free assay. purified cruzain, Z-FR-AMC fluorescence, no detergent. AID 1476. Potency, µM, hits mostly inhibitors. 200,000 compounds, 2.3% hits. P25779; note: nearly all actives have a fitted effect of over 40% in size
Target sequence (P25779 123-467 limits assumed): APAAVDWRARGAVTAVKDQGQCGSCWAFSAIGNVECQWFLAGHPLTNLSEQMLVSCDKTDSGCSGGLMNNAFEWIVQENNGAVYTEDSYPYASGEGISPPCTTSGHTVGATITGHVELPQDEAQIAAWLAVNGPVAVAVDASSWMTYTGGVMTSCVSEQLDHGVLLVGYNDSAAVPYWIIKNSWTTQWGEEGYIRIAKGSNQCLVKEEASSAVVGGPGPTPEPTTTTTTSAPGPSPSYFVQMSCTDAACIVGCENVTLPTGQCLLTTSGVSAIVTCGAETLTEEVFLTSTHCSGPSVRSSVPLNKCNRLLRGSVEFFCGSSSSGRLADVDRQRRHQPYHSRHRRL
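Purified cruzain at 1.5 nM, pre-incubated 15 min with compound at room temperature in 100 mM sodium acetate pH 5.5, 5 mM DTT, 0.00005% Triton X-100. Reaction started with 2 uM Z-FR-AMC; AMC fluorescence increase over 60 s gives rate.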
Cruzain Triton: blocks cruzain activity in presence of Triton detergent; P25779; purified cruzain, Z-FR-AMC fluorescence, 0.01% Triton; Potency, µM, usual class: inhibitors; 200,000 compounds, 0.43% hits; note: nearly all actives have a fitted effect of over 40% in size
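Detergent-containing arm of a paired screen for aggregation-based inhibition: 0.01% Triton X-100 present. Cruzain at 1.5 nM cleaved 2 uM Z-FR-AMC at pH 5.5 with 5 mM DTT; AMC fluorescence gain over 60 s measured activity.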
Of the large screens only hits and unclear results are named; the others gave an inactive call. Most compounds without a hit are left out; they make up all but 2.4% or so of the library. Calls come from the whole dose curve; as a rule, active = well fitted curve in the direction sought with a large enough effect; inconclusive = small, poorly fitted or top-dose-only effect, or another doubt; inactive = no such curve, though single readings can be large; an effect the other way counts as inactive or inconclusive.

COc1ccc(-c2noc(-c3ccc(N4CCOCC4)c([N+](=O)[O-])c3)n2)cc1OC	none
CCc1ccc(NC(=O)N2CCC(N3CCN(Cc4ccc(C)cc4)C(=O)C3=O)CC2)cc1	none
O=c1c2ccccc2nc(SCc2cc([N+](=O)[O-])cc3c2OCOC3)n1-c1ccccc1	Cruzain noTriton 13µM
Oc1[nH]c(=S)sc1/C=C1\C(c2ccccc2)=Nc2ccccc21	Cruzain noTriton 25µM
Nc1c(C(=O)Nc2ccc(C(F)(F)F)cc2)sc2nc(-c3cccs3)ccc12	Cruzain noTriton inconclusive
COc1cc(-c2ccc(NC(=O)c3ccc(C)cc3)c(OC)c2)ccc1NC(=O)c1ccc(C)cc1	none
CCOC(=O)c1ccc(NC(=O)C2CCCN(c3ncnc4onc(C)c34)C2)cc1 (configuration not stated)	none
O=S(=O)(c1ccc(N2CCC(c3ccc(Cl)cc3)=N2)cc1)N(CCO)CCO	Cruzain noTriton inconclusive
COc1ccc(-c2nnn(CC(=O)c3c[nH]c4ccccc34)n2)cc1OC	none
COc1ccccc1CN1CCCC2(CCNCC2)C1	none
OC[C@@H]1[C@@H](c2ccc(Cl)cc2)C(c2ccccc2)=NN1c1ccccc1	none
Cn1cccc1/C=C1\SC(=O)N(CC(=O)Nc2ccc(Cl)cc2)C1=O	Cruzain noTriton inconclusive
CCC(C)NC(=O)C1CCN(C(=O)c2cc3sccc3n2Cc2ccc(Cl)cc2)CC1 (configuration not stated)	none
COc1ccccc1NS(=O)(=O)c1cn(C)c(C)n1	none
CN(C)S(=O)(=O)c1nc(Cl)c2[nH]cnc2n1	none
CC1=NN(C(=O)c2ccncc2)C(=O)[C@@H]1N=Nc1ccc2ccccc2c1	none
O=C(COc1cccc(Cl)c1)Nc1nc(-c2ccc(S(=O)(=O)N3CCOCC3)cc2)cs1	Cruzain noTriton 13µM
CCc1nnc(SCC(=O)Nc2ccc(Cl)cc2F)c2cc3occc3n12	Cruzain noTriton inconclusive
c1ccc(-c2nnc(CSc3nc4ccccc4[nH]3)o2)cc1	Cruzain noTriton 12.6µM
C=C(C(C)=O)C(O)c1ccc2ccccc2c1 (configuration not stated)	none
O=C(O)Cc1sc(N/N=C\c2ccccc2)nc1-c1ccccc1	Cruzain noTriton inconclusive
O=C(N/N=C\c1ccc(CNS(=O)(=O)c2ccccc2)o1)C(=O)Nc1ccc(F)cc1	Cruzain noTriton inconclusive
Cc1c2cnn(CC(=O)Nc3ccc(F)cc3F)c(=O)c2c(C)n1Cc1cccc(Cl)c1	none
O=C1SCC(c2ccc(Cl)cc2Cl)=NN1Cc1nnc(-c2ccccc2)o1	Cruzain noTriton 16µM
Cc1ccc2c(c1)c(=O)c(C(=O)c1ccc3c(c1)OCO3)cn2Cc1ccc(Cl)cc1	Cruzain noTriton inconclusive
Cc1ccccc1-n1nc(C(=O)c2cccs2)cc(-c2nc3ccccc3[nH]2)c1=N	Cruzain noTriton 25µM
COc1ccc(CCNC(=O)c2ccc3c(c2)N(Cc2ccc(C)cc2)CCS3)cc1OC	none
Cn1c(NCCO)nc2c1c(=O)n(Cc1cccc(F)c1)c(=O)n2C	none
Cc1ccccc1OCc1nc(-c2ccc(NC(=O)c3ccco3)cc2)no1	none
O=C1N/C(=N\N=C\c2ccc3ncccc3c2)SC1Cc1ccc(SC(F)F)cc1 (configuration not stated)	Cruzain noTriton 15.8µM, Cruzain Triton 25.1µM
CCOC(=O)c1c(C)[nH]c(C)c1S(=O)(=O)N1CCC(C(=O)NCc2ccccc2Cl)CC1	none
COc1ccc(C2c3c(ccc4ccccc34)Oc3ncn4nc(CO/N=C/c5ccccc5)nc4c32)cc1 (configuration not stated)	Cruzain noTriton 3.2µM
Cn1c(C(=O)NCCN2CCc3ccccc3C2)cc2c(=O)n(C)c3ccccc3c21	Cruzain noTriton inconclusive, Cruzain Triton 25.1µM
Cc1ccc(C)c(CN2C(=O)c3ccccc3S(=O)(=O)c3ccc(C(=O)N4CCN(C)CC4)cc32)c1	none
O=C1CS(=O)(=O)C2(C(=O)N(Cc3cccc(F)c3)c3ccccc32)N1c1ccccc1 (configuration not stated)	Cruzain noTriton 10µM
Cc1ccc(-c2nc(N)n(S(C)(=O)=O)n2)cc1	none
Cc1ccc(CNC(=O)CN2C(=O)COc3ccc(S(=O)(=O)N4CCC(C)CC4)cc32)cc1	Cruzain noTriton inconclusive
Cc1c(Cc2ccccc2)sc(N)c1C(N)=O	Cruzain noTriton inconclusive
Cc1cc(Cl)ccc1OCC(=O)N[C@@H](Cc1ccccc1)c1nc2ccccc2[nH]1	none
COc1ccccc1NC(=O)c1ccc(CN2C(=O)C(C)=C(c3ccc(C)c(C)c3)S2(=O)=O)cc1	Cruzain noTriton 31.6µM
Nc1nc(-c2ccco2)c(-c2ccco2)s1	none
Cc1nnc(NC(=O)CSc2nnc3c(n2)[nH]c2ccccc23)s1	none
CN1C(=O)c2ccccc2Sc2ccc(NC(=O)N3CCN(c4ccc(F)cc4)CC3)cc21	Cruzain noTriton inconclusive
Cc1cc2ccccc2nc1SCC(=O)Nc1nc(-c2ccccc2)cs1	Cruzain noTriton 7.9µM
Cc1ccc(CSc2ncc(Cl)c(C(=O)Oc3ccc(F)cc3)n2)cc1	none
O=C1NN(c2ccccc2)C(=O)/C1=C\c1cccc(OC(=O)c2cccs2)c1	Cruzain noTriton inconclusive
COc1cc(C(CC(=O)Nc2ccc(F)cc2F)N2Cc3ccccc3C2=O)cc(OC)c1OC (configuration not stated)	none
COc1ccc(C=Nc2cccc3c(=O)[nH][nH]c(=O)c23)c2ccccc12	Cruzain noTriton 32µM
O=C1O[C@@H]([C@H](O)[C@H](O)[C@H](O)CO)[C@@H](O)[C@@H]1O	none
Cc1ccc(-n2c(C)cc(/C=N/NC(=O)CC3(C)OCCO3)c2C)cc1	none
O=C(/C=C/c1ccc(Cl)cc1Cl)c1nc2ccccc2[nH]1	Cruzain noTriton 7.9µM
COc1ccc(NS(=O)(=O)c2cc(NC(=O)/C=C/c3cc(OC)ccc3OC)ccc2N2CCCCC2)cc1	Cruzain noTriton 6.31µM
OC[C@@H]1[C@@H](c2ccccc2)C(c2cccc(Cl)c2)=NN1c1ccccc1	Cruzain noTriton 25.1µM
O=C(COc1ccc(/C=N/NC(=O)c2cc3ccccc3o2)cc1Cl)Nc1ccccc1	Cruzain noTriton 20µM, Cruzain Triton 22µM
CCn1c(-c2cc(Br)cc(OC)c2O)nc2cc(S(=O)(=O)N(C)C)ccc21	Cruzain noTriton 20µM
O=C(Cn1nnc2c(sc3nc4c(c(-c5ccccc5)c32)CCC4)c1=O)c1ccccc1	Cruzain noTriton 25µM
O=C(CSc1nc2c(cnn2-c2ccc(F)cc2)c(=O)[nH]1)N1CCCCC1	none
CC(C)(C)NC(=O)COC(=O)CNC(=O)c1cc(Cl)cc([N+](=O)[O-])c1	Cruzain noTriton 20µM, Cruzain Triton 25µM
Cc1ccccc1NC(=O)c1ccc(N/N=C/c2ccccc2O)c([N+](=O)[O-])c1	Cruzain noTriton 10µM
O=C(COc1cc(Cl)ccc1Cl)Nc1ccc2c(c1)CCC2	Cruzain noTriton 25µM
Cc1ccc(N/N=C/c2ccc3c(c2)OCCO3)cc1Cl	Cruzain noTriton 20µM
O=c1[nH]c2cc(C(F)(F)F)c(N3CCOCC3)cc2n(CP(=O)(O)O)c1=O	none
CN(Cc1ccccc1)C(=O)CN1C(=O)CSc2ccc(S(=O)(=O)N3CCOCC3)cc21	none
COC(=O)c1ccc(NC(=O)CC2C(=O)N(c3cccc(C)c3)C(=O)N2Cc2ccco2)cc1 (configuration not stated)	none
